This is a sample that favours compounds with a hit; in the whole collection about 1.9% have one here.
Menin-MLL TR inh = qHTS Assay for Inhibitors Targeting the Menin-MLL Interaction in MLL Related Leukemias: Competition With Texas Red Labeled MLL-derived Mutant Peptide; O00255; Potency, µM (highest dose often 61.6 µM), actives largely listed as inhibitors; 270,000 compounds, 0.23% hits; Menin + Texas Red MLL mutant peptide, fluorescence polarization; active = well fitted inhibition curve with a large enough effect in the polarisation, with a control signal flat, not every such curve was filed as active; inconclusive = small, poorly fitted or top-dose-only effect, or effect the other way, or a change in a side signal; inactive = no such curve, though single readings can be large or run the other way; the % refers to the polarisation
CXXC DNA block = qHTS Fluorescence Polarization Assay for Inhibitors of MLL CXXC domain - DNA interaction | MLL-CXXC / FITC-HOXA9 DNA fluorescence polarization | Potency, µM (highest dose often 115 µM), hits mostly inhibitors | 290,000 compounds, 0.037% hits | AID 2662, 2010; active = well fitted inhibition curve with a large enough effect in the polarisation, with a control signal flat, not every such curve was filed as active; inconclusive = small, poorly fitted or top-dose-only effect, or effect the other way, or a change in a side signal; inactive = no such curve, though single readings can be large or run the other way; the % refers to the polarisation
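Fluorescence polarization: 7 uM MLL-CXXC (stock) preincubated 5 min with compounds, then 50 nM fluorescein-HOX-A9 DNA (stock) added; 30 min ambient. Buffer 50 mM Tris-HCl pH 7.5, 50 mM NaCl, 1 mM DTT, 0.05% BSA.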
ClpP mod = qHTS Assay for Activators of ClpP; ATP-dependent Clp protease proteolytic subunit (Bacillus subtilis (strain 168)), P80244; purified B. subtilis ClpP, FRET peptide cleavage, 20 min; Potency, µM (titrated, usually from 57.5 µM); 340,000 compounds, 1.9% hits; active = well fitted falling curve with a large enough effect; inconclusive = small, poorly fitted or top-dose-only effect; inactive = no such curve, though single readings can be large or run the other way; note: the source files actives as falling curves though it sought activators and does not explain the sign; nearly all actives have a fitted effect of over 65% in size
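Purified B. subtilis ClpP, 10 microg/mL final in Tris/HCl pH8 with KCl, BSA, glycerol and Tween-20, cleaved an Abz/nitrotyrosine-quenched decapeptide. Fluorescence (ex 320, em 430) was read at 0 and 20 min at room temperature. Delta was normalized to 5.8 microM ADEP and DMSO/no-enzyme controls.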
Epigenetic derep = Quantitative High-Throughput Screen for Regulators of Epigenetic Control; murine LDR cells, GFP reporter derepression, 30 h; Potency, µM (doses to about 53.9 µM), usual class: activators; 280,000 compounds, 0.2% hits; active = well fitted activation curve with a large enough effect; inconclusive = small, poorly fitted or top-dose-only effect; note: nearly all actives have a fitted effect of over 60% in size
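Murine LDR cells bearing a silenced CMV-driven GFP reporter were exposed to compound for 30 h at 37 C. After PBS washes, GFP-positive cells (20-120 um objects) counted by laser-scanning microplate cytometry.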
Menin MLL FP FL = qHTS Assay for Inhibitors Targeting the Menin-MLL Interaction in MLL Related Leukemias: Competition With Fluorescein Labeled MLL-derived Peptide | Fluorescence polarization, fluorescein-MLL peptide displacement from menin | FP activity change, % at 61.4 µM | 290,000 tested, under 10 active; active = well fitted curve in the direction sought with a large enough effect in the polarisation, not every such curve was filed as active; inconclusive = small, poorly fitted or top-dose-only effect, or effect the other way, or a change in a side signal; inactive = no such curve, though single readings can be large or run the other way; the % refers to the polarisation
PINK1 modulator = A Quantitative High throughput Screen to Identify Chemical Modulators of PINK1 Expression; PINK1 immunofluorescence, high-content cytometry, 24 h; Potency, µM (titrated, usually from 76.6 µM), most hits filed as activators; 410,000 compounds, 0.2% hits; AID 624263, 2012; active = well fitted activation curve with a large enough effect; inconclusive = small, poorly fitted or top-dose-only effect; cell line not stated here; note: nearly all actives have a fitted effect of over 65% in size
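Measures PINK1 amount and localization on or inside mitochondria by immunofluorescence. Stable cells get compounds at 5 concentrations for 24 hours before fixation and staining; CCCP controls included.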
A number is an active result; – = inactive; ? = inconclusive; · = not tested or not shown.

SMILES | Menin-MLL TR inh | CXXC DNA block | ClpP mod | Epigenetic derep | Menin MLL FP FL | PINK1 modulator
CC(=O)N(Cc1cccnc1)c1cccc(-c2nc3ccccc3s2)c1 | – | – | 14.1µM | – | – | –
CCOC(=O)c1cc(C)n(CC2CCC(C(=O)Nc3ccc(OC)cc3)CC2)c1C (stereo unspecified) | · | · | – | – | · | –
O=C(O)c1ccc(NC(=O)c2cccc(N3C(=O)C4C5CCC(C5)C4C3=O)c2)cc1 (stereo unspecified) | – | – | 25µM | – | – | –
N=c1c2c(-c3ccccc3)c(-c3ccccc3)n(Cc3ccco3)c2ncn1CCCn1ccnc1 | ? | – | – | – | – | –
O=C1C2=C(Nc3ccccc3SC2c2ccc(Cl)c(Cl)c2)c2ccccc21 (stereo unspecified) | · | · | – | – | · | ?
COc1cc(=O)n2c(c1C(=O)N(C)Cc1nonc1C)CCN(Cc1ccccc1F)CC2 | · | · | · | · | · | –
O=C(NCCO)C(=O)Nc1cc2c3c(c1)CCN3C(=O)CC2 | – | – | – | · | – | –
O=C(Nc1ccc2c(c1)C(=O)N(CC1CCCO1)C2=O)c1cccc(Br)c1 (stereo unspecified) | – | ? | 31.6µM | – | – | ·
CC(NC(=O)c1ccco1)c1nnc2n1CCN(Cc1ccc(N3CCCC3)cc1)CC2 (stereo unspecified) | · | · | · | · | · | –
Cc1cccn2c(=O)c3cc(C(=O)O)n(C)c3nc12 | – | – | 31.6µM | – | – | –
CCCCOc1ccc(C2C3CN(C(=O)OCC)CC=C3C(C#N)=C(N)C2(C#N)C#N)cc1OC (stereo unspecified) | – | – | – | – | ? | –
O=C1C(SC(F)(F)C(F)F)=C(C(F)(F)F)OC2C3C=CC(C3)C12 (stereo unspecified) | · | – | 15.8µM | – | – | –
OCCCCCNc1ncnc2ccccc12 | – | ? | – | – | – | –
O=C(COc1ccc2ccc(=O)oc2c1)NC1CCCCC1 | · | · | 10µM | · | · | –
COc1cc(=O)n2c(c1C(=O)NCc1ccco1)CCN(C(=O)c1cccnc1SC)CC2 | · | · | · | · | · | –
COc1cc2c(-c3ccc(O)cc3)nc3c(c(C)nn3-c3ccccc3)c2cc1OC | ? | – | 8.9µM | – | – | –
O=C(NCc1ccco1)c1nn2c(C(F)(F)F)cc(-c3cccs3)nc2c1Cl | – | – | – | – | – | ·
Cc1nn(CC(=O)N2CCOCC2)c(=O)c2ccccc12 | – | – | – | – | – | –
COCc1c(C(=O)N2CCN(C(C)C)CC2)cnn1-c1nccc(-c2cc(C)sc2C)n1 | · | · | · | · | · | –
COc1cccc(N2CC(C(=O)N3CCC4(CC3)CC(=O)c3ccccc3O4)CC2=O)c1 (stereo unspecified) | · | · | 28.2µM | · | · | –
COc1ccc(-c2ccc(CCC(=O)O)n2CC(C)C)cc1 | – | – | 31.6µM | – | ? | ?
COc1ccccc1C(=O)NCCN1CCC(n2c(=O)[nH]c3ccccc32)CC1 | · | · | – | · | · | –
Cc1cccc(CNC(=O)c2cnc3sc(N4CCOCC4)nn3c2=O)c1 | · | · | ? | – | · | –
Cc1cccc(NC2=CC(=O)OC(C)C2)c1 (stereo unspecified) | – | – | 28.2µM | – | – | –
CC(C)(C)c1ccc(C(=O)N/N=C2\C3CN4CCN(C3)CC2(c2ccccc2)C4)cc1 | – | – | 22µM | – | – | –
SMILES | Menin-MLL TR inh | CXXC DNA block | ClpP mod | Epigenetic derep | Menin MLL FP FL | PINK1 modulator
CC1(C)CC(n2c(NCCO)nc3c(c2=O)C2(CCCC2)Cc2ccccc2-3)CCO1 (stereo unspecified) | – | – | 31.6µM | – | – | –
CCc1ccccc1NC(=O)c1cnn2c(C(F)(F)F)cc(-c3ccc(OC)c(OC)c3)nc12 | · | · | – | 13µM | · | –
CCCCN1CC[C@H]2C=CC[C@@H](C(=O)NCc3cccnc3)[C@H]2C1=O | · | · | – | · | · | ·
CCOc1ccc(-n2cnnn2)cc1S(=O)(=O)NCc1ccccc1 | – | – | – | – | – | –
COC(=O)c1sc(-c2ccccc2)cc1NC(=O)Nc1ccc(Cl)cc1 | · | · | 17.8µM | – | · | –
N#C/C(=C\c1c(Cl)cccc1Cl)c1nc2ccccc2o1 | – | – | 4µM | – | – | –
O=C(Nc1ccn(Cc2ccc(Cl)cc2)n1)c1ccc2c(c1)OCO2 | – | – | – | – | – | –
CC(C)CSC1=NSC2=NC(=O)/C(=C\c3cccs3)C(=N)N12 | ? | – | – | – | – | 44.7µM
COC(=O)c1cc2n3ccccc3c(C)c(-c3ccccc3)c-2c1C(=O)OC | – | – | 32µM | – | ? | –
COCCNC(=O)/C(C#N)=C/c1c(N2CCN(C)CC2)nc2c(C)cccn2c1=O | – | – | – | · | – | –
O=C(Nc1nc2ccccc2s1)c1cc(-c2ccccc2)nn1-c1ccccc1 | – | – | 28.2µM | – | – | –
CN(C)c1ccc(-c2nc3n(n2)C(c2cccnc2)C2=C(CC(C)(C)CC2=O)N3)cc1 (stereo unspecified) | ? | – | 14.1µM | – | – | –
O=C(NCCCN1CCCC1=O)c1cc(-c2ccc(F)cc2)nc2ccccc12 | · | · | 8.9µM | · | · | –
Cc1cccc(-c2cc3nc(C)cc(NCCCN(C)C)n3n2)c1 | – | – | 31.6µM | – | – | –
COc1cc(C2Nc3ccccc3C(=O)N2Cc2ccco2)ccc1O (stereo unspecified) | · | · | – | · | · | –
Cc1ccn2c(NC3CCCCC3)c(-c3ccc(SC4CCCCC4)cc3)nc2c1 | · | · | – | · | · | ?
CCCCCN(CCCCC)C(=O)[C@H](CCC(=O)O)NC(=O)[C@H](Cc1ccc(OP(=O)(O)O)cc1)NC(C)=O | – | · | · | · | – | ·
Cc1c(C(=O)NCCN2CCC(c3ccccc3)CC2)cnn1-c1nccc(-c2cccs2)n1 | · | · | · | · | · | –
COc1cc(/C=C/C(=O)/C=C(O)/C=C/c2ccc(O)c(OC)c2)ccc1O | – | – | – | 31.6µM | ? | ?
COc1ccc(CC(=O)NNC(=O)c2cc(Cl)ccc2OC)cc1 | · | · | 28.2µM | · | · | ?
Brc1cccc(-c2nc3c4ccccc4ccn3c2Cc2ccccc2)c1 | · | · | – | · | · | –
COc1cc2c(cc1OC)C(c1cc3cc4c(cc3[nH]c1=O)OCO4)N(C(=O)C1CC1)CC2 (stereo unspecified) | – | ? | 25.1µM | – | – | –
O=C(O)c1nn(CC(=O)N2CCCCCC2)c(=O)c2ccccc12 | – | – | 28µM | – | – | –
COc1c2ccoc2nc2c(OC)cccc12 | – | – | 16µM | – | – | –
COc1ccc(-c2cc(C(=O)O)c3sc(N4CCCCC4)nc3n2)cc1OC | – | – | 10µM | – | – | –
